Reference: PubChem BioAssay AID717 (Columbia University Molecular Screening Center, 2007)
In all, about 91,000 compounds went through this assay and about 40 (0.04%) were called active. Cut-off read from the data, not from the text of the source: active = activation above about 37%; inactive = the rest. The list is a sample of the results.

What follows are molecules tested against Bifunctional epoxide hydrolase 2 (Homo sapiens) (UniProt P34913) (assay: sEH enzyme activity enhancers – biochemical, human sEH, primary screen (AID 717)). Conditions: purified human sEH enzymatic activity, activator screen; at 2 µM; stronger effect = higher value.
Chain of Bifunctional epoxide hydrolase 2 (Homo sapiens) (P34913 whole entry, looked up): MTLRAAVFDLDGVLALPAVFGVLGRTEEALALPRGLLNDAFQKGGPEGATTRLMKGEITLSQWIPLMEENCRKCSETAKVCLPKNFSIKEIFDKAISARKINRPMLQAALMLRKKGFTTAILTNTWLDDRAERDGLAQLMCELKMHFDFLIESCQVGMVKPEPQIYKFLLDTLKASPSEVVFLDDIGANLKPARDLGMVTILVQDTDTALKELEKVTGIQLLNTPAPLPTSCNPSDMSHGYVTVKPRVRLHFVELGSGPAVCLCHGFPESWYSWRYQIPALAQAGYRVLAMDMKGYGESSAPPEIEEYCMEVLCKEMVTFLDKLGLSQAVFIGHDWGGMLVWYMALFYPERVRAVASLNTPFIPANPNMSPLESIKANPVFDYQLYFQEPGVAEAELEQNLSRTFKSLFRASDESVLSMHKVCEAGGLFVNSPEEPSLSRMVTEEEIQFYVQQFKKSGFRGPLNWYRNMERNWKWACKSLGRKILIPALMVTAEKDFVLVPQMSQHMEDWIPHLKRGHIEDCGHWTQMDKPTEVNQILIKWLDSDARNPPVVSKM

activation, inactive:
CCC(=O)NC(NCC1CCCO1)C(Cl)(Cl)Cl (centres undefined) 2.5%
O=C(CCc1ccc(S(=O)(=O)N2CCOCC2)cc1)Nc1ccc2ccccc2c1 -20.5%
O=C(CCCOc1ccccc1)NCc1ccco1 -2.8%
COc1ccc(C(=O)N2CCc3cc(OC)c(OC)cc3C2c2cccc([N+](=O)[O-])c2)cc1 (centres undefined) 2.1%
Cc1cc(-c2cccs2)nc(-n2cccc2)n1 -0.3%
CCN(CC)CCNc1ccc(Cl)cc1[N+](=O)[O-] -8.3%
Cc1ccccc1NC(=O)C(C)c1ccc(-c2ccccc2)c(F)c1 (centres undefined) -9.7%
CCOc1ccc(Nc2nc(Cc3nnc(SCC(=O)NC4CCCC4)n3C)cs2)cc1 -12.4%
C=CCn1c(Cn2nnc3ccccc32)nnc1SCC(=O)N/N=C/c1cc(Br)cc(OC)c1O -14.1%
CC12c3ccccc3C(c3ccccc31)C1C(=O)N(Cc3cccnc3)C(=O)C12 (centres undefined) -9.7%
CNS(=O)(=O)c1cnccc1N1CCN(c2cccc(C)c2)CC1 -13.7%
COc1ccc(Cl)cc1NC(=O)CN(C)C(=O)CNC(=O)C12CC3CC(CC(C3)C1)C2 -13.2%
Cc1ccccc1C(=O)N1CCC(C(=O)Nc2ccc(S(=O)(=O)N(C)C(C)C)cc2)CC1 -83.3%
Nc1c(-c2ccc(F)cc2)cnc2ncnn12 -1.1%
COC(=O)c1ccc(C(=O)OC)c(NC(=S)N2CCCCC2)c1 1.5%
O=C(CSc1nc2ccccc2o1)N1c2ccccc2Sc2ccc(Cl)cc21 6.7%
Cc1ccccc1OCc1nnc(SCC(=O)N2c3ccccc3Sc3ccc(Cl)cc32)o1 1%
COc1ccc(CCNC(=O)COC(=O)c2ccc[nH]c2=O)cc1 3.2%
CC1CC(C)CN(C/C=C/c2ccccc2[N+](=O)[O-])C1 (centres undefined) -2.6%
O=C(CSCc1ccc([N+](=O)[O-])cc1)NCCSCc1ccccc1 -17.4%
O=C1c2ccccc2C(=O)c2c1cccc2N1CCN(Cc2ccccc2)CC1 33.6%
O=S(=O)(c1ccc(F)cc1)n1ccc(-c2cnc(-c3ccccc3)s2)n1 8.1%
O=c1[nH]n(-c2cccc(Cl)c2)c2ncccc12 0.8%
CC(=O)Nc1ccccc1C(=O)C(=O)Nc1ccc(F)cc1 21.4%
Cc1noc(C)c1C(=O)N(CC(=O)NC1CCCC1)Cc1ccccc1F 5.6%
COc1cccc(NC(=O)C2c3cc(OC)c(OC)cc3C(=O)N(C)C2c2cccnc2)c1 (centres undefined) 4.9%
Cc1cccc(-n2cnc(C(=O)Nc3cccnc3)c2)n1 7.2%
CC(C)C(NS(=O)(=O)c1cccs1)C(=O)Nc1nc(C(C)(C)C)cs1 (centres undefined) -6%
c1ccc2c(C[n+]3csc4ccccc43)cccc2c1 12.2%
c1ccc(-c2ccnc3nc(-n4cccc4)nn23)cc1 3.1%
COc1cccc(/C=N/NC(=O)C(=O)N2CCCC2)c1 7.2%
CC(C)CC(=O)N1CCC(O)(CS(=O)(=O)Cc2ccccc2)CC1 0.4%
NC(=O)COc1ccc(/C=N/NC(=O)C2CCCN2S(=O)(=O)c2ccc(Cl)cc2)cc1 (centres undefined) -1.2%
O=C(O)COc1ccc(-c2nccc(-c3cccs3)n2)cc1 -9.3%
O=C(CSc1ncnc2c1cnn2CCc1ccccc1)Nc1ccc(F)cc1 -20.6%
CN(C)/C=C(\C#N)C(=O)c1cccnc1Oc1ccc(F)cc1F -10.7%
Cc1ccc2c(c1)-c1c(ssc1=S)C(C)(C)N2C(=O)CN1C(=O)c2ccccc2C1=O 25.4%
Cn1nc([N+](=O)[O-])nc1Sc1ccc(C(C)(C)C)cc1 -5.2%
Cc1sc(NC(=S)NC(=O)c2cccs2)nc1-c1ccc(CC(C)C)cc1 17.5%
Cc1ccc(C)c(NC(=O)C2Cc3ccccc3CN2C(=O)OCc2ccccc2)c1 (centres undefined) 7.9%
COC(=O)c1c(-c2cccs2)csc1NC(=O)CSc1ncnc2sc(C)c(C)c12 -7%
Cc1cc([N+](=O)[O-])ccc1NCc1cccc([N+](=O)[O-])c1 2.8%
O=S(=O)(/N=C(/Nc1ccccn1)c1ccccc1)c1ccc(Cl)cc1 -19.7%
N/C(=N\OC(=O)c1cc(-c2ccccc2)nc2ccccc12)c1ccncc1 3%
Cc1cc2cc3c(N)[nH]nc3nc2cc1C -5.4%
O=C(/C=C/c1cccs1)c1cc(Cl)ccc1OC(=O)N1CCOCC1 7.4%
O=C(O)c1ccccc1NC(=S)NC(NC(=O)c1ccccc1[N+](=O)[O-])C(Cl)(Cl)Cl (centres undefined) -9.3%
Cc1c(Br)c([N+](=O)[O-])nn1C(C)C(=O)Nc1nccs1 (centres undefined) 6.6%
CN(C)/C=C/C(=O)c1ccccc1F -11.3%
COC(=O)CN(C(=S)Nc1ccc(Cl)cc1)C1CC(=O)N(c2ccc(OC)cc2)C1=O (centres undefined) -11.8%
Cc1ccc(-c2nnc(C)c(N3CC(C)OC(C)C3)n2)cc1 (centres undefined) -0.3%
COc1ccc(-c2c(C(C)=O)c(C)nc3sc4c(=O)n(-c5ccc(C)cc5)nnc4c23)cc1 -1.9%
O=C(ON=C1CCN(S(=O)(=O)c2ccccc2)CC1)c1ccc(Cl)cc1 0.1%
N#C/C(=C(/O)Cc1cccc2ccccc12)c1nc2ccccc2s1 13.6%
NS(=O)(=O)c1ccc(Nc2nc(-c3ccccc3)cs2)cc1 -4.9%
CS(=O)(=O)N(CC(=O)Nc1ccc(F)cc1F)c1cccc([N+](=O)[O-])c1 -2.8%
O=C(Nc1cc(C(F)(F)F)ccc1Cl)c1cc2nc3c(c(C(F)(F)F)n2n1)CCCC3 -7.1%
COc1ccc(/C=C2\CCCC3C2=NN(C(=O)c2scnc2C)C3c2ccc(OC)cc2)cc1 (centres undefined) 12.7%
O=C(c1ccccc1)C(Cn1cncn1)C(Sc1ccccc1)c1ccccc1 (centres undefined) 3.9%
